Among the data in PubChem BioAssay AID2796 (The Scripps Research Institute Molecular Screening Center, 2010) are activation values, retold here.

Screen size: about 320,000 compounds; about 8,000 (2.5%) were called active. The sample holds actives, similar compounds and a random draw of the others, so the mix is not that of the screen. Values without a mark were called inactive. Cut-off read from the data, not from the text of the source: active = activation above about 47%; inactive = the rest.

The target of the experiment is Aryl hydrocarbon receptor (Homo sapiens) (UniProt P35869). Briefly: AHR activators, primary screen, cell-based, luminescence, luciferase reporter, human (AID 2796).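 Note: 0% = vehicle wells and 100% = reference agonist.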 Particulars: AHR-responsive luciferase reporter cells, at 5 µM, stronger effect = higher value. Background: Reporter assays use an easily measured gene product as a stand-in for the process of interest.
Sequence of Aryl hydrocarbon receptor (Homo sapiens) (P35869 whole entry, looked up): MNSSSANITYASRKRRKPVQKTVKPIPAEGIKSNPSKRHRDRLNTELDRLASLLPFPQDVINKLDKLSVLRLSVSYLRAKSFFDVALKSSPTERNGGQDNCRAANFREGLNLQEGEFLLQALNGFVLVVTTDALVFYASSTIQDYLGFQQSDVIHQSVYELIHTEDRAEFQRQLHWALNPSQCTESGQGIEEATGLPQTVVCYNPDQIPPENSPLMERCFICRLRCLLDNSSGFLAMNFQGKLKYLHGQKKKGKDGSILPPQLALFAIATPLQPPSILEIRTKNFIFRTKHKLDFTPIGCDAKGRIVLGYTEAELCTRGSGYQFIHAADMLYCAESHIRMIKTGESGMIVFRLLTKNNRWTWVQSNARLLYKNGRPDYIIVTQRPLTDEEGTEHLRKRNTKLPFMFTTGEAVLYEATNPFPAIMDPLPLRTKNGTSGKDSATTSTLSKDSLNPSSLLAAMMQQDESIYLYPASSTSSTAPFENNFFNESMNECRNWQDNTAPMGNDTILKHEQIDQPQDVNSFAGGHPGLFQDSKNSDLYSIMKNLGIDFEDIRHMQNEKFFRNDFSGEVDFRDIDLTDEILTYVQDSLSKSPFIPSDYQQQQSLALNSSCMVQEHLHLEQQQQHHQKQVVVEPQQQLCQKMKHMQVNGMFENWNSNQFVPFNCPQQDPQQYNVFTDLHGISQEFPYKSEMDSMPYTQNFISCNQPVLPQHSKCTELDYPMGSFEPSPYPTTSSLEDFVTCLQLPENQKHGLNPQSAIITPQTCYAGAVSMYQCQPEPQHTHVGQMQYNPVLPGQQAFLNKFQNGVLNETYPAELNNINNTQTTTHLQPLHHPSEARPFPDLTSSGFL
On to `CCOC(=O)C1=C(C)OC(N)=C(C(=O)OC)C12C(=O)Nc1ccc(Br)cc12` (stereo not given), for which the activation was 57% (active).

In the case of `Nc1ccc(C(=O)N/N=C2/CN3CCC2CC3)cc1`, the activation was 3.27%. The value for `CCOC(=O)C(O)(c1ccc(N=Cc2ccccc2O)c(C)c1)C(F)(F)F` (stereo not given) was -2.72%. `COC1=CC=C2[C@H]3Cc4ccc(OC)c5c4[C@@]2(CCN3C)C1O5` (stereo not given in full): the activation was -1.46%. The result for `N[C@@H](Cc1c[nH]c2ccccc12)c1nnc(SCc2c(F)cccc2Cl)o1` reads 60.4% (active); that for `CC1(C)C(c2ccccc2)=NC(c2cccnc2)=[N+]1[O-]`, 1.07%.

For the compound `COc1cc2nc(N3CCN(C(=O)[C@@H]4CCCO4)CC3)nc(N)c2cc1OC`, the activation was 5.62%. The result for `CN(C)CCN(CC1CCCN(Cc2ccccc2F)C1)C(=O)Cc1ccc(F)c(F)c1` (stereo not given) reads -0.87%; that for `COC(=O)CN1C(=O)C2(C(C(=O)OC)=C(N)Oc3ccccc32)C2=C1CC(C)(C)CC2=O` (stereo not given), 2.04%; that for `c1ccc(CCN2CCC3(CC2)OCCO3)cc1`, -0.2%. The result for `COc1ccc(NC(=O)c2cn(CCC#N)nc2-c2ccc([N+](=O)[O-])cc2)cc1` reads 0%.

Turning to `COc1c(O)ccc2c1-c1c3c(cc4c1C(C2)N(C)CC4)OCO3` (stereo not given), the activation is 4.84%. As to `COc1ccc2c(c1O)-c1cccc3c1[C@@H](C2)N(C)CC3`, the activation is 64.4% (active).

On to `O=C(NC(c1ccc(Cl)cc1)P(=O)(Oc1ccccc1)Oc1ccccc1)OCc1ccccc1` (stereo not given), for which the activation is 1.2%. The result for `CCOC(=O)CC1=C(C(=O)OCC)C2(C(=O)N1)C(C(=O)OC)=C(N)Oc1ccccc12` (stereo not given) reads 10%.
